We go through 1 sequence from article PMC7862700, “An all-to-all approach to the identification of sequence-specific readers for epigenetic DNA modifications on cytosine”.

Assay in all cases: DAPPL (digital affinity profiling via proximity ligation, sequencing); 10 mM Tris-HCl pH 7.5, 50 mM NaCl, 1 mM DTT, 4% glycerol, room temperature, 30 min; GST-TFs on glutathione beads, 16-mer random dsDNA library, 0.1% formaldehyde crosslink after washing; high values mean tight binding
Common to all, as to details: protein: recombinant; tags: N-terminal GST; dsDNA, one strand shown

In one assay the target is T1, GABPA (Homo sapiens, UniProt Q06546 1-454).
T1 sequence: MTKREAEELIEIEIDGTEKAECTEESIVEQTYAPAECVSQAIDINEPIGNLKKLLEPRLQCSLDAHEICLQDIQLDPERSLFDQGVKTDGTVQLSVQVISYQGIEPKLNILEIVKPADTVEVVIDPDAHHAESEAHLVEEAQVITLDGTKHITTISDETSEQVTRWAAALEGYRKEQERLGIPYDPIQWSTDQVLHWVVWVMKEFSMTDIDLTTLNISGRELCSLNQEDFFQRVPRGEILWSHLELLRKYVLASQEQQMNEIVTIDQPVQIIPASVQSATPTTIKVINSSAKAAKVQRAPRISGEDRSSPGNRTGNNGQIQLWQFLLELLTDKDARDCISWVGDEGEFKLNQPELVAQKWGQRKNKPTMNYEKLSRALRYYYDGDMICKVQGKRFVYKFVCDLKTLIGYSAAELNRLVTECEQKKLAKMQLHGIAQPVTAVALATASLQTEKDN
The procedure, abridged:
(§1)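 Binding signal is each hexamer's read frequency for a factor divided by its frequency in the tag-only sample. The factors were GST-fused human transcription factors from yeast, captured on glutathione beads, DNA-barcoded and pooled with that sample. Pools were incubated with 200 nmole of a random double-stranded 16-mer DNA library in Tris/NaCl/DTT/glycerol buffer at room temperature for 30 min, then washed, crosslinked with 0.1% formaldehyde, proximity-ligated with BsaI/T4 ligase (1 h, 37 °C), PCR-amplified and sequenced on an Illumina NextSeq500.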

A further assay concerns the target T2, EHF (Homo sapiens, UniProt Q9NZC4 1-300).
T2 sequence: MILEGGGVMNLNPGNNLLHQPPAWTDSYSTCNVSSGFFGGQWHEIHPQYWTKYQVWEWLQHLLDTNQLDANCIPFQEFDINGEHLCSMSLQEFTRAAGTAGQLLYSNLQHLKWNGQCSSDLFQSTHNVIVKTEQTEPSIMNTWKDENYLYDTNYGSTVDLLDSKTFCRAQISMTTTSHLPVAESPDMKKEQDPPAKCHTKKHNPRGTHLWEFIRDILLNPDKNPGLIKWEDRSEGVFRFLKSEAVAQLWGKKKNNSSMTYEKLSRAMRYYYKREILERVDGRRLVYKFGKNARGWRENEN
Put shortly: as §1

Another assay concerns the target SPI1 (Homo sapiens, UniProt P17947 1-270). Put shortly: as §1
Another assay deals with ETV5 (Homo sapiens, UniProt P41161 1-510). The procedure, abridged: as §1
Sequence of ETV5 (P41161 whole entry): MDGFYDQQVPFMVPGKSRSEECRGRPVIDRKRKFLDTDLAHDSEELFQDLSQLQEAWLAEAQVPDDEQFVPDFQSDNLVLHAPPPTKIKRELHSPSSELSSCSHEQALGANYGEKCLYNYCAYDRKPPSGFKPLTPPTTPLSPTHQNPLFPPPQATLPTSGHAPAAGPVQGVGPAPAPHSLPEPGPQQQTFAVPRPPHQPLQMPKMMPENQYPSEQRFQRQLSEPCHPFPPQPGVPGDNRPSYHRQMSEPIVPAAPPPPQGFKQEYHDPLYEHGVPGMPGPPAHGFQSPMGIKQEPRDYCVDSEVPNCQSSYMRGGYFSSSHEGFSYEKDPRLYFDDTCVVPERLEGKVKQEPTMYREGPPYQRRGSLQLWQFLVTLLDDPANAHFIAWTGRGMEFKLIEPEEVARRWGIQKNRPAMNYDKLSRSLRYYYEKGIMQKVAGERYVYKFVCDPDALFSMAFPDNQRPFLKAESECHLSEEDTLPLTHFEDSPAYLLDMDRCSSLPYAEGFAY
In a further assay the target is ELF4 (Homo sapiens, UniProt Q99607 1-663). Put shortly: as §1
Sequence of ELF4 (Q99607 whole entry): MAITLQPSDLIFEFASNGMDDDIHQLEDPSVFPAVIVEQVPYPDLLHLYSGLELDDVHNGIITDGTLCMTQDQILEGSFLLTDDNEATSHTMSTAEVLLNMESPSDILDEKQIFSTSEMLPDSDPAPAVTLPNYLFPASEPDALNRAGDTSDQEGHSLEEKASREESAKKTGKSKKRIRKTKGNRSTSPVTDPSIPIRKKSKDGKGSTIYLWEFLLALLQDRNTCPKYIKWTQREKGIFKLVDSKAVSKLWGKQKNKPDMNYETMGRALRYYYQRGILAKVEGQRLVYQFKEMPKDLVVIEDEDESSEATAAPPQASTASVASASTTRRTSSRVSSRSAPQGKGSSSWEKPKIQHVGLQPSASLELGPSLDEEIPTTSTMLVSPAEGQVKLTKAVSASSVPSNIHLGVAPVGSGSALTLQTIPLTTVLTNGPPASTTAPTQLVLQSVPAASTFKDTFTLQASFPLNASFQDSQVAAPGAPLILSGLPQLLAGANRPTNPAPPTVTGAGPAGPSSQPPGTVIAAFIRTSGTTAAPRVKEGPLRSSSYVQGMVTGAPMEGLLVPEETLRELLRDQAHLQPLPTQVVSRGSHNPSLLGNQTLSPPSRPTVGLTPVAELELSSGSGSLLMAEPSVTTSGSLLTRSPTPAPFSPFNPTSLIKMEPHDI
Another assay has as its target T3, ELK4 (Homo sapiens, UniProt P28324-2 1-405).
T3 sequence: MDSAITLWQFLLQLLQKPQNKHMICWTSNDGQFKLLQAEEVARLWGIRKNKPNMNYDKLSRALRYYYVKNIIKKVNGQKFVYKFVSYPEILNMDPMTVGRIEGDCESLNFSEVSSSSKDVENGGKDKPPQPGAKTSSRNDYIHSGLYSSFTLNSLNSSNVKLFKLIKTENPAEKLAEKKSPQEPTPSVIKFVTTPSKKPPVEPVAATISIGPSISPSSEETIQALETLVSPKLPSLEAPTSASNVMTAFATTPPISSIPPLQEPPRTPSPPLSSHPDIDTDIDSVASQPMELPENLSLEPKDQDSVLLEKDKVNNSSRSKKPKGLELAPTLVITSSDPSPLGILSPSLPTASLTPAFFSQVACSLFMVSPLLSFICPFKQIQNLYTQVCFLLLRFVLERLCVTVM
Put shortly: as §1

The target in a further assay is T4, ETV2 (Homo sapiens, UniProt O00321 1-342).
T4 sequence: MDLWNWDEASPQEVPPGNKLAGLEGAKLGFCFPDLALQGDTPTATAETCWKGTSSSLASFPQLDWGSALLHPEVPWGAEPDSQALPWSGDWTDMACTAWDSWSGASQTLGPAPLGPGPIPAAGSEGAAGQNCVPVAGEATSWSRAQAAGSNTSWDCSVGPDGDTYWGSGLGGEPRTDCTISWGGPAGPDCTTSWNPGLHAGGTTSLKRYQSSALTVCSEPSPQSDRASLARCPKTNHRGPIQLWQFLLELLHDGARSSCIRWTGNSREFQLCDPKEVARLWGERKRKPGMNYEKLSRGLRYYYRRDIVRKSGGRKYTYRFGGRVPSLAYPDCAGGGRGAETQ
Put shortly:
as §1

The target in another assay is T5, ELF3 (Homo sapiens, UniProt P78545 1-371).
T5 sequence: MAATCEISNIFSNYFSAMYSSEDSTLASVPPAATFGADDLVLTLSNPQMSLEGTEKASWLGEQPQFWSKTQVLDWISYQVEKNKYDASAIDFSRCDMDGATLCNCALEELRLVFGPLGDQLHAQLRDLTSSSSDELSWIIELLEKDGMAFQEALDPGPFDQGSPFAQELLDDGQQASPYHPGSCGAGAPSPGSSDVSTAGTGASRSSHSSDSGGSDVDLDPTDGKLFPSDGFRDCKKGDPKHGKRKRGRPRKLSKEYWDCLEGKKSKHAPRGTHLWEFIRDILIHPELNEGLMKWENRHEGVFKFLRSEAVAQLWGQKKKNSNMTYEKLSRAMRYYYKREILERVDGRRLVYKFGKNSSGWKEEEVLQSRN
Put shortly:
as §1

For a further assay, the target named is ETV1 (Homo sapiens, UniProt P50549 1-477). The procedure, abridged: as §1
Sequence of ETV1 (P50549 whole entry): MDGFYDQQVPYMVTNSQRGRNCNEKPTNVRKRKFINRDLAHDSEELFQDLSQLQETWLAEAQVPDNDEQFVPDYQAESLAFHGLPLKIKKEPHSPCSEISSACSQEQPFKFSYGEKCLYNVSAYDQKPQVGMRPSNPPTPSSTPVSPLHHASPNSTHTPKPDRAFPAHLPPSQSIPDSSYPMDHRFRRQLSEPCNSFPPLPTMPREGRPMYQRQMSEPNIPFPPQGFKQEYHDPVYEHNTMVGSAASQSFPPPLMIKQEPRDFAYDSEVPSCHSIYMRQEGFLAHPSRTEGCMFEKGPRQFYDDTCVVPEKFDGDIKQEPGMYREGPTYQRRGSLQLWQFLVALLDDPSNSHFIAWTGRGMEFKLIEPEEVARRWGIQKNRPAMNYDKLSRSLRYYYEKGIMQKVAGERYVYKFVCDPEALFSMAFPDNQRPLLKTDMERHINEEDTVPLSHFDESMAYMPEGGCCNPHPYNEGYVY
The next assay has as its target T6, ERF (Homo sapiens, UniProt P50548 1-548).
T6 sequence: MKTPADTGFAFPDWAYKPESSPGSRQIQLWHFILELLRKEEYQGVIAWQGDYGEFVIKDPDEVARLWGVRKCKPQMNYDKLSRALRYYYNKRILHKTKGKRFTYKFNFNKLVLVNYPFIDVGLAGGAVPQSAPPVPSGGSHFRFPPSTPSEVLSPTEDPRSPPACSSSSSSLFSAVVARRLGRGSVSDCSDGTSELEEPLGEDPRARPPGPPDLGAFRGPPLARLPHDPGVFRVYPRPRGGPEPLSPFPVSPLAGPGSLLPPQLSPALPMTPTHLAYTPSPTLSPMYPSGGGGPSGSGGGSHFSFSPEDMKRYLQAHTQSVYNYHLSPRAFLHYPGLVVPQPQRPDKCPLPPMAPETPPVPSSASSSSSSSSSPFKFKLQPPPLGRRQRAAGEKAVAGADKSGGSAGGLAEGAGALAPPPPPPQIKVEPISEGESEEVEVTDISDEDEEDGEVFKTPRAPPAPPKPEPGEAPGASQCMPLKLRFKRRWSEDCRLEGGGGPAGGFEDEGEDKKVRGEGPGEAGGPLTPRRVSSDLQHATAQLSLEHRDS
Put shortly:
as §1

The next assay has as its target T7, ETV7 (Homo sapiens, UniProt Q9Y603 1-341).
T7 sequence: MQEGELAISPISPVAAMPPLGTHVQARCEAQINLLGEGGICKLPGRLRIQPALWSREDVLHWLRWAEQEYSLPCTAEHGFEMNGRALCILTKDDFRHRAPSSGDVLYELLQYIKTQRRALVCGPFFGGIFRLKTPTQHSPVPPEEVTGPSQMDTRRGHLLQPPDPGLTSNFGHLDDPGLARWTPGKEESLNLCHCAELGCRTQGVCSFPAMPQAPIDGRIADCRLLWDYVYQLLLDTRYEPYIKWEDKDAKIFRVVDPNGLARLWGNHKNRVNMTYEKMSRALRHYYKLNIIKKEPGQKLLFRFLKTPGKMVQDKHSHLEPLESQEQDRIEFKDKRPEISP
Put shortly: as §1

In the next assay the target is T8, ETV3 (Homo sapiens, UniProt P41162-2 1-143).
T8 sequence: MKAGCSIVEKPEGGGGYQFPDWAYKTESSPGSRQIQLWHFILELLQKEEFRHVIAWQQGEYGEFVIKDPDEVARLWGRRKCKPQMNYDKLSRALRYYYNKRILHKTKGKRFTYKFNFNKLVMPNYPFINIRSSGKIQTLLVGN
Put shortly:
as §1

In another assay the target is ETV6 (Homo sapiens, UniProt P41212 1-452). Put shortly:
as §1

Sequence of ETV6 (P41212 whole entry): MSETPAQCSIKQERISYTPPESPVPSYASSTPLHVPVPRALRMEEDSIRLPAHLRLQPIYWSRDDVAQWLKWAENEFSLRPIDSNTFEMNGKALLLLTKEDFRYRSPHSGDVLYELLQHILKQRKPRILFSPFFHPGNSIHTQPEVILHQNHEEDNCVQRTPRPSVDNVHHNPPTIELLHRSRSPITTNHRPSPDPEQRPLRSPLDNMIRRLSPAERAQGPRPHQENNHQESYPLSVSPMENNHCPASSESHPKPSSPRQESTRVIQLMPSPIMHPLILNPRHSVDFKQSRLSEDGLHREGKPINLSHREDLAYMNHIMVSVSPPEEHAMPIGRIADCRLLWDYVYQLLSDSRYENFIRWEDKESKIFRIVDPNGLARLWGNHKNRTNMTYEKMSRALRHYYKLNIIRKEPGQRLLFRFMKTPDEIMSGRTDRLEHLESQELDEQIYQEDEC

With AGAAGT, the binding signal with GABPA is 1.05 fold enrichment (6-mer frequency, TF over GST control); with EHF, 1.06 fold enrichment (6-mer frequency, TF over GST control); with SPI1 it was 1.24 fold enrichment (6-mer frequency, TF over GST control); with ETV5, 1.09 fold enrichment (6-mer frequency, TF over GST control); with ELF4, 1.06 fold enrichment (6-mer frequency, TF over GST control); with ELK4, 1.16 fold enrichment (6-mer frequency, TF over GST control). Moreover, the binding signal in the assay with ETV2 is 1.03 fold enrichment (6-mer frequency, TF over GST control); in the assay with ELF3, 1.05 fold enrichment (6-mer frequency, TF over GST control); in the assay with ETV1, 1.05 fold enrichment (6-mer frequency, TF over GST control); in the assay with ERF, 1.05 fold enrichment (6-mer frequency, TF over GST control); in the assay with ETV7, 1.13 fold enrichment (6-mer frequency, TF over GST control); in the assay with ETV3 it was 1.01 fold enrichment (6-mer frequency, TF over GST control). The binding signal with ETV6 was 1.07 fold enrichment (6-mer frequency, TF over GST control).
